We go through 40 compounds from PubChem BioAssay (NCATS).

Results filed as inconclusive are left out. Active and inactive are the calls of the source. Calls follow the shape of the dose curve; as a rule, active = well fitted cell-killing curve with a large enough effect; inconclusive = small, poorly fitted or top-dose-only effect; inactive = flat fitted curve, though single readings scatter.
% is scaled to controls: 0 for no effect and ±100 for the full control effect.

This experiment in a line: qHTS of pediatric cancer cell lines to identify multiple opportunities for drug repurposing: Primary screen for control Hh wild type fibroblast cells (AID 1347106).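 Also: a drop in luminescence marks cytotoxicity and a rise apparent proliferation; nearly all actives have a fitted effect of over 55% in size.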 As to conditions: Hh wild-type fibroblast viability, CellTiter-Glo luminescence, 48 h; series mostly up to 46 µM; activity change, negative = cytotoxic: at the top concentration. From the text: Drug repurposing or repositioning has been offered as a strategy for drug development in oncology programs. This approach has special potential for childhood cancers and other rare or orphan diseases, where the expected return on new drug development has been a disincentive to pharmaceuticals.
In this project we exploit the poly-pharmacology of drugs to discover new indications via phenotypic screening of a panel of 19 well-characterized cell lines derived from solid tumors seen in children and adolescents. The goal is to identify approved drugs with previously unrecognized anticancer properties that has the potential to reveal new mechanisms and biological processes involved in carcinogenesis or drug resistance. We employed a titration-based paradigm (quantitative high-throughput screening or qHTS), where all compounds were tested at multiple concentrations for their effect on cell viability. Concentration-response curves (CRCs) were derived directly from the primary screen, and both potency and efficacy values were used to identify compounds with robust bioactivity profiles. We screened the NIH Chemical Genomics Center (NCGC) Pharmaceutical Collection (NPC) and Mechanism Interrogation Plate (MIPE) small molecule collections of approved and investigational compounds against these cell lines; and measured metabolically active cells after 48 hours of compound treatment as a proxy for cell viability.
Assay Submitter: Nathalia J. Martinez, National Center for Advancing Translational Sciences, National Institutes of Health, Rockville, MD, USA; email: natalia.martinez@nih.gov
[1] Shen, M et al. Quantitative high-throughput phenotypic screening of pediatric cancer cell lines identifies multiple opportunities for drug repurposing. Oncotarget 2017 Dec 19;9(4):4758-4772. PMID 29435139.
The cells were obtained from University of North Carolina (UNC), Pediatric Preclinical Testing Program (PPT), and Coriell Institute (CI).
qHTS cell viability assay:
Cells were assayed in growth media at a density of 500-1,000 cells/well. Five microliters of cells were dispensed into 1,536-well, white, solid-bottom, TC-treated plates (Greiner Bio One) using a multidrop dispenser and incubated at 37 degrees C, 5% CO2, under a humidified atmosphere for 5 hours. Twenty-three nanoliters of compounds and controls (neutral control DMSO or positive control bortezomib at final concentration of 2.3 µM) were subsequently transferred by Kalypsys pintool. For primary screens, the MIPE collection was tested at 11-point dilutions (final concentrations range from 0.78 nM to 46 µM) and the NPC collection at 8-point dilutions (final concentrations range from 0.59 nM to 46 µM). Compounds tested in follow-up screens were assayed at 11-point dilutions. Cells were incubated for 48 hours, followed by addition of 3 µL of CellTiter-Glo (Promega). After a 15 min incubation at room temperature, samples were analyzed for luminescence intensity using a ViewLux High-throughput CCD imager equipped with clear filters.
In general terms: In qHTS, concentration-response curves come from the screen itself.
For the compound `CC(C)C[C@@H](C(=O)N[C@H](C(=O)OC1CCCC1)c1ccccc1)[C@H](O)C(=O)NO`, the “activity change, negative = cytotoxic” value was -12.3% (inactive). Take `Cc1cc(C(C)Nc2ccccc2)c2nc(N3CCOCC3)cc(=O)n2c1` (stereo not given): the “activity change, negative = cytotoxic” value is -1.19% (inactive). Next, `CC1(C)[C@H]2CC[C@]3(C)[C@@H](C(=O)C=C4[C@@H]5C[C@@](C)(C(=O)O)CC[C@]5(C)CC[C@]43C)[C@@]2(C)CC[C@@H]1O`: 1.57% (inactive); `CNC(=O)c1cc(COc2nnc(Nc3ccc(Cl)cc3)c3ccoc23)ccn1`: 4.25% (inactive). Take `CC[C@H](C=C[C@@H](C)[C@H]1CC[C@H]2[C@@H]3CC=C4C[C@@H](O)CC[C@]4(C)[C@@H]3CC[C@]12C)C(C)C`: the “activity change, negative = cytotoxic” value is -0.677% [at 16.1 µM] (inactive).

Take `C[C@@]1(c2cc(-c3cncnc3)c(F)cc2F)CCSC(N)=N1`: the “activity change, negative = cytotoxic” value is -4.22% (inactive). With `NC1(C(=O)N[C@@H](CCO)c2ccc(Cl)cc2)CCN(c2ncnc3[nH]ccc23)CC1`, the “activity change, negative = cytotoxic” value was -19% (inactive).

For `NC[C@H]1O[C@H](O[C@@H]2[C@@H](O)[C@@H](O[C@H]3O[C@H](CO)[C@@H](O)[C@H](N)[C@@H]3O)[C@H](N)C[C@@H]2N)[C@H](O)[C@@H](O)[C@H]1O`, the “activity change, negative = cytotoxic” value is 7.95% (inactive). With `CCOC(=O)[C@H](CCc1ccccc1)N[C@@H](C)C(=O)N1CCCC1C(=O)O` (stereo not given in full), the “activity change, negative = cytotoxic” value is 14.4% (inactive). With `O=C1CN2Cc3c(ccc(Cl)c3Cl)N=C2N1`, the “activity change, negative = cytotoxic” value was 1.1% (inactive).

In the case of `CNC(=O)[C@H](CC1=CN=C2C=CCC=C12)NC(=O)[C@@H](CC(=O)NO)CC(C)C`, the “activity change, negative = cytotoxic” value was -16.5% (inactive). With `Cc1cc(OCCCS(C)(=O)=O)cc(C)c1-c1cccc(COc2ccc3c(c2)OC[C@H]3CC(=O)O)c1`, the “activity change, negative = cytotoxic” value was -2.4% (inactive).

Take `CO[C@H]1C=CO[C@@]2(C)Oc3c(C)c(O)c4c(O)c(c(C=NN5CCN(C)CC5)c(O)c4c3C2=O)NC(=O)C(C)=CC=C[C@H](C)[C@H](O)[C@@H](C)[C@@H](O)[C@@H](C)[C@H](OC(C)=O)[C@H]1C`: the activity change, negative = cytotoxic is -5.37% [at 9.22 µM] (inactive).

With `CC=C(C(=CC)c1ccc(O)cc1)c1ccc(O)cc1`, the “activity change, negative = cytotoxic” value was -13.2% (inactive). Turning to `C[C@]12C=CC(=O)C=C1CC[C@@H]1[C@@H]2[C@@H](O)C[C@@]2(C)[C@@H]1CC[C@]2(O)C(=O)CO`, the “activity change, negative = cytotoxic” value is -13.3% (inactive). In the case of `c1ccc(CNc2nc(N3CCOc4ccccc43)nc3c2CCCC3)cc1`, the “activity change, negative = cytotoxic” value is 10.8% (inactive). Consider `C=CCc1cccc(C=NNC(=O)CN2CCN(Cc3ccccc3)CC2)c1O`, for which the “activity change, negative = cytotoxic” value was -17% (inactive). The result for `CC(C)=CCCC(C)=CCCC(C)=CCCC(C)=CCCC(C)=CCCC(C)=CCCC(C)=CCCC(C)=CCCC(C)=CCO` reads 6.64% (inactive); that for `N#Cc1c(N(CC(=O)O)CC(=O)O)sc(C(=O)O)c1CC(=O)O`, 4.15% (inactive). Turning to `O=C(C=Cc1ccc(O)cc1)c1ccc(O)cc1O`, the “activity change, negative = cytotoxic” value is 1.9% (inactive). As to `C[C@@H]1CCO[C@H]2Cn3cc(C(=O)NCc4ccc(F)cc4F)c(=O)c(O)c3C(=O)N12`, the “activity change, negative = cytotoxic” value is -0.981% (inactive). For the compound `CNC(=O)c1cc(Oc2ccc(NC(=O)Nc3ccc(Cl)c(C(F)(F)F)c3)c(F)c2)ccn1`, the “activity change, negative = cytotoxic” value is 2.14% (inactive). As for `Cc1c(C(=O)Nc2ccc(N3C[C@@H](C)O[C@@H](C)C3)nc2)cccc1-c1ccc(OC(F)(F)F)cc1`, the “activity change, negative = cytotoxic” value is 3.61% (inactive). Turning to `CCNC(=O)Nc1ccc(Oc2ncnc(N)c2C=NOC)cc1Cl`, the “activity change, negative = cytotoxic” value was -0.461% (inactive). For `COc1nc(C)cnc1NS(=O)(=O)c1cccnc1-c1ccc(-c2nnco2)cc1`, the “activity change, negative = cytotoxic” value was 8.66% (inactive). For `COc1ccc(-c2oc3c(CC=C(C)C)c(O)cc(O)c3c(=O)c2O)cc1`, the “activity change, negative = cytotoxic” value is -1.56% (inactive). As for `COc1cc2c(cc1OC)CC(=O)N(CCCN(C)C[C@H]1Cc3cc(OC)c(OC)cc31)CC2`, the “activity change, negative = cytotoxic” value was 8.03% (inactive). For the compound `CO[C@H]1O[C@@H]2O[C@@]3(C)CC[C@@H]4[C@@H](C)CC[C@@H]([C@H]1C)[C@@]24OO3`, the “activity change, negative = cytotoxic” value was -13.5% (inactive). Take `CCC[C@H](N[C@@H](C)C(=O)N1[C@@H]2CCCC[C@H]2C[C@H]1C(=O)O)C(=O)OCC`: the “activity change, negative = cytotoxic” value was -1.51% (inactive). For the compound `c1ccc(-c2oc3ncnc(NC[C@@H]4CCCO4)c3c2-c2ccccc2)cc1`, the “activity change, negative = cytotoxic” value is -7.7% (inactive). For the compound `COc1ccc(CCN(C)CCCOc2ccc(S(=O)(=O)c3[nH]c4ccccc4c3C(C)C)cc2)cc1OC`, the “activity change, negative = cytotoxic” value was 5.8% (inactive). Regarding `CC(C)C[C@@H](N)[C@H](O)C(=O)N[C@H](C(=O)N[C@H](C(=O)N[C@@H](CC(=O)O)C(=O)O)C(C)C)C(C)C`, the “activity change, negative = cytotoxic” value was -12.6% (inactive). On to `CCC(=O)OCC(=O)[C@@]1(OC(=O)CC)[C@@H](C)C[C@@H]2[C@H]3CCC4=CC(=O)C=C[C@]4(C)[C@@]3(F)[C@@H](O)C[C@@]21C`, for which the “activity change, negative = cytotoxic” value was 1.37% (inactive).

On to `CN1CCN2c3ncccc3Cc3ccccc3C2C1` (stereo not given), for which the “activity change, negative = cytotoxic” value was 8.6% (inactive). The result for `O=C1CCCC(=O)C1C(=O)c1ccc(C(F)(F)F)cc1[N+](=O)[O-]` reads 9.47% (inactive); that for `N#CC(c1ccnc(NCCc2cccnc2)n1)c1nc2ccccc2s1` (stereo not given), -3.2% (inactive); that for `Nc1ccn([C@@H]2O[C@H](CO)[C@@H](O)[C@H]2O)c(=O)n1`, 11.8% (inactive). Regarding `O=C(NCCCCN1CCOCC1)c1cc2ccccc2o1`, the “activity change, negative = cytotoxic” value is -3.89% (inactive). Next, `COc1cc([C@H]2Oc3cc([C@H]4Oc5cc(O)cc(O)c5C(=O)[C@H]4O)ccc3O[C@H]2CO)ccc1O`: -14.1% (inactive); `CSc1cccc(Nc2ncc3cc(-c4c(Cl)cccc4Cl)c(=O)n(C)c3n2)c1`: 1.36% (inactive).
